Results taken from PubChem BioAssay (EPA / NIEHS).
Activity calls are given as the source filed them. Rule for the calls: active = hit-call score of the fitted dose curve at least 0.9, where 1 is the maximum; inactive = score below 0.9.

Tests used:
[1] = read-out: Matrix Metallopeptidase 1 (MMP1), MMP1 (gene 4312); test: BSK_MyoF_MMP1: BioMAP Diversity Plus: MyoF Assay for Matrix Metallopeptidase 1 (MMP1) Biomarker Activity (AID 2284268); settings: primary human lung fibroblasts
In short: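 Lung fibroblast cultures were dosed with test chemicals and, after 24 h, MMP1 levels were measured by ELISA; responses were referenced to DMSO and analysed for increases.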

[2] = read-out: TIMP metallopeptidase inhibitor 1 (TIMP1), TIMP1 (gene 7076); test: BSK_MyoF_TIMP1: BioMAP Diversity Plus: MyoF Assay for TIMP metallopeptidase inhibitor 1 (TIMP1) Biomarker Activity (AID 2284269); settings: primary human lung fibroblasts
In short: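 ELISA read-out of TIMP-1 from primary human lung fibroblast cultures 24 h after compound dosing; gain of signal relative to DMSO vehicle baseline defines activity.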

[3] = read-out: Intercellular Adhesion Molecule 1 (ICAM1), ICAM1 (gene 3383); test: BSK_BE3C_ICAM1: BioMAP Diversity Plus: BE3C Assay for Intercellular Adhesion Molecule 1 (ICAM1) Biomarker Activity (AID 2284278); settings: primary human bronchial epithelial cells;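 note: cell-surface ICAM-1 protein level quantified by ELISA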
In short: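 Measured by ELISA: ICAM-1 expressed by primary human bronchial epithelial cells 24 h after compound treatment, with upward-direction fitting versus DMSO vehicle.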

[4] = read-out: Interferon-inducible T-cell alpha chemoattractant (ITAC), CXCL11 (gene 6373); test: BSK_BE3C_ITAC: BioMAP Diversity Plus: BE3C Assay for Interferon-inducible T-cell alpha chemoattractant (ITAC) Biomarker Activity (AID 2284279); settings: primary human bronchial epithelial cells
In short: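 ELISA read-out of I-TAC after 24 h chemical dosing of human lung primary bronchial epithelial cells; gain-of-signal fit vs DMSO baseline. Parallel SRB total-protein staining (0.1% SRB, 10% TCA fixation, 560 nm) assessed cytotoxicity.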

[5] = read-out: Interleukin-8 (IL8), CXCL8 (gene 3576); test: BSK_BE3C_IL8: BioMAP Diversity Plus: BE3C Assay for Interleukin-8 (IL8) Biomarker Activity (AID 2284280); settings: primary human bronchial epithelial cells
In short: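 Primary human bronchial epithelial cells (BE3C system) exposed 24 h; IL-8 measured by ELISA and fitted in positive direction versus DMSO. Overt cytotoxicity assessed by SRB total-protein staining in parallel cultures.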

[6] = read-out: Epidermal growth factor receptor (EGFR), EGFR (gene 1956); test: BSK_BE3C_EGFR: BioMAP Diversity Plus: BE3C Assay for Epidermal growth factor receptor (EGFR) Biomarker Activity (AID 2284281); settings: primary human bronchial epithelial cells
In short: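 Human primary bronchial epithelial cells (BE3C system) dosed with chemicals; EGFR measured by ELISA at 24 h, fitted in the positive direction relative to DMSO. Cytotoxicity tracked in parallel cultures by SRB total-protein staining.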

KRT18 (gene 3875) = test: BSK_BE3C_Keratin818: BioMAP Diversity Plus: BE3C Assay for Keratin 818 Biomarker Activity (AID 2284282); settings: primary human bronchial epithelial cells
In short: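 BE3C: human bronchial epithelial primary cells, 24 h exposure, Keratin 8/18 ELISA; DMSO = negative control/baseline; cytotoxicity by parallel SRB stain (0.1% SRB after 10% TCA fixation, 560 nm).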

[7] = read-out: Matrix Metallopeptidase 9 (MMP9), MMP9 (gene 4318); test: BSK_BE3C_MMP9: BioMAP Diversity Plus: BE3C Assay for Matrix Metallopeptidase 9 (MMP9) Biomarker Activity (AID 2284283); settings: primary human bronchial epithelial cells
In short: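 BE3C, human bronchial epithelial primary cells; 24 h post-dose; MMP-9 by ELISA; positive fit vs DMSO; SRB (0.1%, TCA-fixed, 560 nm) parallel cytotox.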

[8] = read-out: Plasminogen activator inhibitor-1 (PAI1), SERPINE1 (gene 5054); test: BSK_CASM3C_PAI1: BioMAP Diversity Plus: CASM3C Assay for Plasminogen activator inhibitor-1 (PAI1) Biomarker Activity (AID 2284284); settings: primary human coronary artery smooth muscle cells;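 note: PAI-1 protein level measured by ELISA 24 h after dosing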
[9] = read-out: Monocyte Chemoattractant Protein-1 (MCP1), CCL2 (gene 6347); test: BSK_hDFCGF_MCP1: BioMAP Diversity Plus: hDFCGF Assay for Monocyte Chemoattractant Protein-1 (MCP1) Biomarker Activity (AID 2284285); settings: primary human foreskin fibroblasts
In short: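 Human foreskin fibroblasts (hDFCGF system) were exposed to compound and secreted MCP-1 was measured by ELISA after 24 hours. Activity was fitted relative to DMSO. Cytotoxicity was checked by SRB total-protein staining in parallel cultures.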

O=c1oc2ccccc2c(O)c1C(CC(O)c1ccc(-c2ccc(Br)cc2)cc1)c1ccccc1 (stereo not given)
outcome [1]: inactive | AC50 [2]: 7.83 µM (active)

OC(Cc1ccccc1Cl)(Cn1[nH]cnc1=S)C1(Cl)CC1 (stereo not given)
outcome [1]: inactive | outcome [2]: inactive

Cc1c([N+](=O)[O-])c(C)c([N+](=O)[O-])c(C(C)(C)C)c1[N+](=O)[O-]
AC50 [1]: 20 µM (active) | outcome [2]: inactive

Cc1ccccc1OP(=O)(Oc1ccccc1)Oc1ccccc1
AC50 [1]: 29.6 µM (active) | AC50 [2]: 0.0187 µM (active)

O=[N+]([O-])c1cccc2ccccc12
outcome [1]: inactive | outcome [2]: inactive

c1ccc2sc(SNC3CCCCC3)nc2c1
outcome [1]: inactive | outcome [2]: inactive

CCCCN(CCCC)C(=S)[S-].CCCCN(CCCC)C(=S)[S-].[Ni+2]
outcome [1]: inactive | outcome [2]: inactive

O=[N+]([O-])c1ccc(Nc2ccccc2)cc1
outcome [1]: inactive | outcome [2]: inactive

CCOP(=S)(OCC)SCS(=O)(=O)C(C)(C)C
outcome [1]: inactive | outcome [2]: inactive

O=C1C=CC(=O)c2ccccc21
AC50 [1]: 10.1 µM (active) | AC50 [2]: 4.43 µM (active)

Oc1cccc(-c2ccccc2)c1
AC50 [1]: 31.2 µM (active) | outcome [2]: inactive

CC(C)=CC1C(C(=O)OCc2cccc(Oc3ccccc3)c2)C1(C)C (stereo not given)
outcome [1]: inactive | outcome [2]: inactive

Oc1ccc(Cc2ccc(O)cc2)cc1
outcome [1]: inactive | outcome [2]: inactive

CC(C)N(C(=O)CCl)c1ccccc1
outcome [1]: inactive | AC50 [2]: 3.53 µM (active)

O=S(=O)(C(Cl)(Cl)Cl)C(Cl)(Cl)Cl
AC50 [1]: 7.05 µM (active) | AC50 [2]: 2.93 µM (active)

CC(C)(C)c1cc([N+](=O)[O-])cc(C(C)(C)C)c1O
outcome [1]: inactive | outcome [2]: inactive

O=C(Cc1ccccc1)OCCc1ccccc1
outcome [3]: inactive | outcome [4]: inactive | outcome [5]: inactive | outcome [6]: inactive | outcome (KRT18 (gene 3875)): inactive | outcome [7]: inactive | outcome [8]: inactive | outcome [9]: inactive
